Laboratory results published in PubChem BioAssay (NCI).
About 79,000 compounds went through this panel and 15% of them were active in at least one assay; those are over-represented in the sample as a whole. No stated cut-off is given here; in the data, active means growth inhibition above about 70%; inactive means the rest. *1 amine or outer side, *2 acyl side, *3 side chain or, on linkers, in order; H or OH if unused. Where a SMILES comes first, the peptide text is derived from it. Bridges are numbered along the chain shown (N, C = ends). [ ]: non-standard residue; d: D form. The star is where a group is joined. Fmoc = O=C(OCC1c2ccccc2-c2ccccc21)*; X9 = O=C(C(CCCCNO[*:3])N[*:1])[*:2]

Columns and labels:
[1] = NCI Yeast Anticancer Drug Screen. Data for the rad50 strain (AID 155);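 further: 0% = growth of vehicle-only cultures of the same strain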; conditions: S. cerevisiae rad50 strain growth inhibition; at 50.0 µM; stronger effect = higher value
Procedure, shortened: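 Compounds were tested on a yeast strain with an engineered DNA damage repair alteration; the reported value is growth inhibition normalised to vehicle treatment.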

[2] = NCI Yeast Anticancer Drug Screen. Data for the mec2-1 strain (AID 157); conditions: S. cerevisiae mec2-1 strain, at 50.0 µM, stronger effect = higher value
Procedure, shortened: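 mec2-1 yeast strain, carrying an alteration in DNA damage repair or cell cycle control, was exposed to compounds; growth inhibition was measured relative to vehicle-treated controls.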

[3] = NCI Yeast Anticancer Drug Screen. Data for the sgs1 mgt1 strain (AID 161);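 further: 0% = growth of cultures given vehicle only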; conditions: S. cerevisiae sgs1 mgt1 strain, at 50.0 µM, stronger effect = higher value
Procedure, shortened: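 Percent growth inhibition was derived by comparing compound-exposed mutant yeast with vehicle-exposed cultures. The strain carries alterations in DNA damage repair.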

[4] = NCI Yeast Anticancer Drug Screen. Data for the cln2 rad14 strain (AID 165);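 further: 0% = growth equal to vehicle treated cultures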; conditions: S. cerevisiae cln2 rad14 strain, at 50.0 µM, stronger effect = higher value
Procedure, shortened: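 Yeast carrying cln2 and rad14 alterations (cell cycle control and DNA damage repair) were exposed to compounds. Growth inhibition was measured against vehicle-treated controls.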

[5] = NCI Yeast Anticancer Drug Screen. Data for the bub3 strain (AID 167); conditions: S. cerevisiae bub3 mutant strain, at 50.0 µM, stronger effect = higher value
Procedure, shortened: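 Growth of a checkpoint-deficient yeast mutant is measured after compound exposure. Values represent inhibition relative to vehicle.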

[6] = NCI Yeast Anticancer Drug Screen. Data for the mlh1 rad18 strain (AID 175); conditions: S. cerevisiae mlh1 rad18 strain growth inhibition; at 50.0 µM; stronger effect = higher value
Procedure, shortened: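 Growth inhibition of the yeast strain was measured after compound exposure and expressed relative to vehicle-treated controls. The strain carries defined defects in DNA damage repair.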

Measured: growth inhibition

CC(O)C(=O)N1CCCCC1 (centres undefined)
inactive: [1] 13.7% | [2] 9.5% | [3] -3.95% | [4] -8.35% | [5] 10.6% | [6] -23.1%

CCOC(=O)Nc1cccc(Cl)c1
inactive: [1] 10.9% | [2] -2.45% | [3] 18.9% | [4] 9.65% | [5] -7.35% | [6] 22.1%

CN1N=C(N)c2cn(C3OC(COP(=O)(O)O)C(O)C3O)c3ncnc1c23 (centres undefined)
inactive: [1] -16.2% | [2] 1.2% | [3] 4.7% | [4] -22.8% | [5] 11.3% | [6] -9.05%

O=C1/C(=C/c2ccccc2)CN(C(=O)OCC(Cl)(Cl)Cl)C/C1=C\c1ccccc1
inactive: [1] 2.6% | [2] 7.3% | [3] -31.4% | [4] 4.9% | [5] -11% | [6] -57.7%

COc1ccc2cc(C(=O)O)ccc2c1OC
inactive: [1] 1.05% | [2] 1.7% | [3] 27% | [4] 25.1% | [5] -6.3% | [6] -3.85%

NC(=O)CNC(=O)C1CCCN1C(=O)C1CCCCNOC(=O)CCC(NC(=O)OCC2c3ccccc3-c3ccccc32)C(=O)NC(Cc2c[nH]c3ccccc23)C(=O)N1 (centres undefined) (Fmoc-EW[X9]PG-NH2; ester 1-3; configuration not given here)
inactive: [1] -16.5% | [2] -14.7% | [3] -22.2% | [4] 18.4% | [5] 4.1% | [6] -6.35%

CCOC(=O)C1=C(O)c2ccccc2S(=O)(=O)N1C (tested in a mixture with another compound)
inactive: [1] 4.05% | [2] 20.3% | [3] 14% | [4] -18.9% | [5] -25.6% | [6] 0%

COC1=CC(=O)C2CC=C(C)CC2(C)C1=O (centres undefined)
inactive: [1] -7.9% | [2] -12.4% | [3] -16.6% | [4] 18% | [5] -0.05% | [6] -3.8%

Cc1ccc(/C=C/C(=N/NC(=O)c2ccccc2)C(C)CN(C)C)cc1 (centres undefined)
inactive: [1] 6.6% | [2] 5.65% | [3] 6.45% | [4] -11.2% | [5] 0.25% | [6] 12.9%

Cc1ccccc1S(=O)(=O)NSc1ccccc1[N+](=O)[O-]
inactive: [1] 28.2% | [2] -5.25% | [3] 33% | [4] 1.85% | [5] -12.8% | [6] 25.7%

Fc1c(F)c(-c2c(F)c(F)c(Br)c(F)c2F)c(F)c(F)c1Br
inactive: [1] 2.5% | [2] -14.6% | [3] -7.45% | [4] 6.15% | [5] 20.6% | [6] -0.65%

Cc1ccc(NC(=O)OCC2CC3C=CC2C3)cc1NC(=O)OCC1CC2C=CC1C2 (centres undefined)
inactive: [1] -21.2% | [2] -14.3% | [3] -14.8% | [4] -6.8% | [5] -3.25% | [6] 3.7%

CC(=N\[O-])/C(C)=N/O.CC(=N\[O-])/C(C)=N/O.CCCc1ccncc1.[Cl-].[Cl-].[Rh+3]
inactive: [1] -9.2% | [2] -34% | [3] -29.4% | [4] 13.7% | [5] -44.6% | [6] 3.9%

Cc1ccc(CS(=O)(=O)c2ccc(C)cc2)cc1
inactive: [1] -3.3% | [2] -0.45% | [3] -4.2% | [4] -36.8% | [5] -22.9% | [6] -2.35%

COC1/C=C/OC2(C)Oc3c(C)c(O)c4c(O)c(c(C=NNC(=O)c5ccc(N)cc5)c(O)c4c3C2=O)NC(=O)/C(C)=C/C=C/C(C)C(O)C(C)C(O)C(C)C(OC(C)=O)C1C (centres undefined)
inactive: [1] -3.55% | [2] 13.5% | [3] -3.25% | [4] -17.6% | [5] -5.3% | [6] 29.4%

O=C(O)c1ccc(Cl)c(C(=O)O)c1
inactive: [1] 13.8% | [2] 4.65% | [3] 26.7% | [4] 3.15% | [5] -11.7% | [6] 11.8%

O=C(Nc1ccc([N+](=O)[O-])cc1)N(c1ccccc1)c1cc(N2CCOCC2)ccn1
inactive: [1] 40.7% | [2] 16.6% | [3] 9.1% | [4] 13.8% | [5] 5.8% | [6] 34.9%

CCOC(=O)CC1(c2ccccc2)OC(=O)c2ccccc21 (centres undefined)
inactive: [1] 9.05% | [2] 13.2% | [3] 8.65% | [4] 4.75% | [5] 16.9% | [6] -11.2%

O=C1c2ccccc2C(=O)N1CCCSc1ccc(F)cc1
inactive: [1] 32.8% | [2] -9.5% | [3] 28.4% | [4] 3.5% | [5] 15.3% | [6] 36.2%
